Experimental findings from publication PMC4336329 (PLoS ONE, 2015) are described below.

Screen size: about 310,000 compounds; about 2,200 (0.71%) showed an effect of 50% or more. Effects have a minus sign here. Shown is part of a subset that was picked to be rich in strong results.

The test deals with human ether-à-go-go-related gene (hERG) potassium channel (human, UniProt Q12809). In words: primary screen, population patch clamp on CHO cells stably expressing hERG; higher = less effect of the substance.
Chain of human ether-à-go-go-related gene (hERG) potassium channel (Q12809 whole entry, looked up): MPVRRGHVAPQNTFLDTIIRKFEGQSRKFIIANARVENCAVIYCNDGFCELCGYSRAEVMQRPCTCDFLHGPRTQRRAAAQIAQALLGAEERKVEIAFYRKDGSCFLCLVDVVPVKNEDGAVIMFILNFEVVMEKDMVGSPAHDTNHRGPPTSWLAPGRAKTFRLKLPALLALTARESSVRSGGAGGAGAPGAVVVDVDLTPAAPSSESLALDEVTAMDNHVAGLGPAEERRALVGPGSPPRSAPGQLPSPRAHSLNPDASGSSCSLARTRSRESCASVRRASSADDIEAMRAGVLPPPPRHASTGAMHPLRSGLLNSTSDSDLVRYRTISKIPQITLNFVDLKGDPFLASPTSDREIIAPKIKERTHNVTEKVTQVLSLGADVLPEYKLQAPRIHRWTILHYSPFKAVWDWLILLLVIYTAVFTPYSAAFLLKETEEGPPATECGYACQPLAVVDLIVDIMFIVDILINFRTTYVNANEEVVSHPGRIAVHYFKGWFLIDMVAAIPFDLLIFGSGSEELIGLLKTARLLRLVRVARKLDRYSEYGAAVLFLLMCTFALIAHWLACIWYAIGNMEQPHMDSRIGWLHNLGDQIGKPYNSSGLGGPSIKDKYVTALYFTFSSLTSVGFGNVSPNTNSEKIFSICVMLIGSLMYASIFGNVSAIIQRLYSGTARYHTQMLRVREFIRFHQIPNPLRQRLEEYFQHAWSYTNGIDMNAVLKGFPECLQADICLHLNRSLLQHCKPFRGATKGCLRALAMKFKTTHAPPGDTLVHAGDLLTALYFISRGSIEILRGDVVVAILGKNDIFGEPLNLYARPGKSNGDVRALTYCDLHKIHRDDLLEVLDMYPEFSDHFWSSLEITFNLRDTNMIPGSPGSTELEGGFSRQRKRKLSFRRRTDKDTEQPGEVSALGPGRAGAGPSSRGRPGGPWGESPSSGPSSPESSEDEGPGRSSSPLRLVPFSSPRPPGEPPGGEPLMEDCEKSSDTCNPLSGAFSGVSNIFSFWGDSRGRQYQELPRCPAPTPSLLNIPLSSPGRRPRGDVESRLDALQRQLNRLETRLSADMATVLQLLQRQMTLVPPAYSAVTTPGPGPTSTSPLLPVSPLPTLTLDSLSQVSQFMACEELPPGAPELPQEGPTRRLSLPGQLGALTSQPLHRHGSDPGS
Take `CCOC(=O)c1csc(NC(C)=O)n1`: the “hERG current change (%, negative = inhibition) at 1uM” value is on record as 7.33%. `Cc1cc(C(=O)N2CCN(c3ccc([N+](=O)[O-])cc3)CC2)co1`: the “hERG current change (%, negative = inhibition) at 1uM” value is listed as -64.7%. As for `Cc1ccc2nc3c(cc(C(=O)NC4CCCC4)c(=N)n3CCCn3ccnc3)c(=O)n2c1`, the “hERG current change (%, negative = inhibition) at 1uM” value amounted to -2.46%. Next, `Nc1nc(Cn2nnc(-c3ccccc3Cl)n2)nc(N2CCOCC2)n1`: -25.9%. Next, `COc1ccc(CN2CCC(CO)(Cc3cccc(C(F)(F)F)c3)CC2)cc1Cn1cccn1`: -35.3%.

Take `CC[n+]1ccccc1/C=C/Nc1ccccc1.[I-]`: the “hERG current change (%, negative = inhibition) at 1uM” value is -5.67%.

`CCN(CC)S(=O)(=O)c1cccc(C(=O)NCCc2ccccc2)c1`: the “hERG current change (%, negative = inhibition) at 1uM” value is -5.67%. For `CN(C)C/C=C(/c1ccc(Br)cc1)c1cccnc1.Cl` the value was -60.8%. For `Cl.Clc1ccc(CN2C3=NCCCN3c3ccccc32)c(Cl)c1`, the “hERG current change (%, negative = inhibition) at 1uM” value turned out to be -28.2%. `CN1CCN(c2ccc(Cl)cc2NC(=O)CC2OC(=O)c3ccccc32)CC1` (centres unmarked): the “hERG current change (%, negative = inhibition) at 1uM” value is recorded as -61.2%. Next, `Cc1ccc(S(=O)(=O)NCCC(=O)NC2CCCC2)cc1`: 1.28%. For `O=C(Nn1c(O)c(C=C2N=c3ccccc3=N2)sc1=S)c1ccccc1Cl`, the “hERG current change (%, negative = inhibition) at 1uM” value was 0.388%. In the case of `O=C(NC1(C(F)(F)F)NC(=O)N(Cc2ccco2)C1=O)c1cccs1` (centres unmarked), the “hERG current change (%, negative = inhibition) at 1uM” value was 19.2%. In the case of `O=C(Nc1ccccc1)OCCOc1ccc(Br)cc1`, the “hERG current change (%, negative = inhibition) at 1uM” value is 11.2%.

As for `Cc1csc(NC(=O)CSc2nnc(C)c(=O)n2N)n1`, the “hERG current change (%, negative = inhibition) at 1uM” value is 1.29%. As to `Cc1ccc(-c2nc(CS(=O)(=O)CC(=O)NCCN3CCCC3)c(C)o2)cc1`, the “hERG current change (%, negative = inhibition) at 1uM” value was 7.76%.

With `O=C(CCN1CCN(C/C=C/c2ccccc2)CC1)Nc1ccc(Cl)cc1`, the “hERG current change (%, negative = inhibition) at 1uM” value was -74.1%.

As to `COCCCn1c(C(=O)NCCN2CCOCC2)cc2c(=O)n3cccc(C)c3nc21`, the “hERG current change (%, negative = inhibition) at 1uM” value is reported as 6.14%. Next, `CC(C)c1ccc(/C=C(\NC(=O)c2ccccc2)C(=O)NCCN2CCOCC2)cc1`: -21.9%. Turning to `O=C(NCc1ccco1)C1CCN(S(=O)(=O)c2ccc(-n3cnnn3)cc2)CC1`, the “hERG current change (%, negative = inhibition) at 1uM” value is given as -62.1%. With `O=C(/C=C/c1ccc(F)cc1)Nc1cc(S(=O)(=O)N2CCOCC2)ccc1N1CCCC1`, the “hERG current change (%, negative = inhibition) at 1uM” value is on record as -60.3%. In the case of `C/C(=N/NC(=O)CN1CCN(Cc2ccccc2Cl)CC1)c1ccncc1`, the “hERG current change (%, negative = inhibition) at 1uM” value is -18.3%. For `O=C(CSCc1cccc(CSCC(=O)Nc2ccccc2)n1)Nc1ccccc1` the value was -59.7%; for `CC1CCCC(N2CCN(C(=O)c3cccc(F)c3)CC2)C1.O=C(O)C(=O)O` (centres unmarked), 8.59%; for `CCCc1cc(=O)n2[nH]c(NCc3c(F)cccc3Cl)nc2n1`, 12.7%. For `N#Cc1ncc(-c2ccc3c(c2)OCCOCCOCCOCCO3)nc1C#N` the value was -63.6%; for `CC(C)C(=O)NC(NC(=S)Nc1ccc(S(N)(=O)=O)cc1)C(Cl)(Cl)Cl` (centres unmarked), 12.7%; for `Cc1ccc(C)c(NC(=O)C2CC(O)CN2C(=O)OCc2ccccc2)c1` (centres unmarked), 2.34%.

With `CC(C)CCN1CCN(CCCc2ccccc2)CC1CCO` (centres unmarked), the “hERG current change (%, negative = inhibition) at 1uM” value stood at -1.8%. As for `COc1ccc(N2CCN(C(=O)c3nc4nc(C)cc(C)n4n3)CC2)cc1`, the “hERG current change (%, negative = inhibition) at 1uM” value is 7.39%. `CC(C)C(Sc1nc(-c2ccccc2)cc(-c2ccccc2)c1C#N)C(=O)O` (centres unmarked): the “hERG current change (%, negative = inhibition) at 1uM” value stood at 9.23%. With `COc1cccc(CN2CC(C(=O)N3CCN(c4ccc(Cl)cc4)CC3)CCC2=O)c1` (centres unmarked), the “hERG current change (%, negative = inhibition) at 1uM” value was -53.3%. For the compound `COc1ccc(/C=C(\NC(=O)c2ccccc2)C(=O)N2CCN(C)CC2)cc1`, the “hERG current change (%, negative = inhibition) at 1uM” value is listed as -75.2%.

On to `Nc1nnc(SCC(=O)OCc2ccccc2)s1`, for which the “hERG current change (%, negative = inhibition) at 1uM” value is 14.4%. Regarding `Cc1cccc(/C=N/n2c(-c3ccccn3)n[nH]c2=S)c1`, the “hERG current change (%, negative = inhibition) at 1uM” value is recorded as 14.4%. Next, `OCCOCCn1c(C2CCCN2c2nc(-c3ccc(F)cc3)cs2)nc2cc(Cl)c(Cl)cc21` (centres unmarked): -0.144%; `COc1cc(NC(c2ccccc2)c2ccccc2)cc(OC)c1OC`: 5.7%; `CN(C)S(=O)(=O)c1cccc(-c2nnc(SCc3ccc4c(c3)OCCO4)o2)c1`: -0.0123%.

As to `Cc1ccccc1N1CCN(S(=O)(=O)c2ccccc2)CC1`, the “hERG current change (%, negative = inhibition) at 1uM” value is reported as 5.62%.

As to `CN(C)CCCOC(=O)c1cc2ccccc2o1.Cl`, the “hERG current change (%, negative = inhibition) at 1uM” value is 13%. Take `O=C(NCCCn1ccnc1)/C(=C\c1cccs1)NC(=O)c1ccccc1`: the “hERG current change (%, negative = inhibition) at 1uM” value is -19.1%. Regarding `COc1ccc(NC(=O)NCCN2CCc3ccccc3C2)cc1`, the “hERG current change (%, negative = inhibition) at 1uM” value was -1.55%.

As to `CC(=O)N1CC(C)Sc2ccc(S(=O)(=O)NCc3ccc(Cl)cc3)cc21` (centres unmarked), the “hERG current change (%, negative = inhibition) at 1uM” value was 1.91%. For `CCCCCCn1c(N2CCN(c3ccccc3)CC2)nc2c1c(=O)[nH]c(=O)n2C` the value was -20.5%; for `CCCc1cc(C(=O)NCCc2ccccc2)no1`, -4.85%.

In the case of `O=P1(Nn2cnnc2)C=C(c2ccccc2)OC(c2ccccc2)=C1`, the “hERG current change (%, negative = inhibition) at 1uM” value is -9.39%. In the case of `COC(CNC(=O)c1ccc2c(c1)ncn2-c1ccc(F)c(F)c1)OC`, the “hERG current change (%, negative = inhibition) at 1uM” value is reported as -5.49%.

As for `O=C1CCN(C(=O)Cc2ccccc2[N+](=O)[O-])CC1`, the “hERG current change (%, negative = inhibition) at 1uM” value worked out at 14.3%. `CCN1CCN(c2nc(-c3cccnc3)nc3ccccc23)CC1.Cl`: the “hERG current change (%, negative = inhibition) at 1uM” value is -18.4%.

Consider `O=C(O)C1CSC(c2ccccc2)N1C(=O)c1ccco1` (centres unmarked), for which the “hERG current change (%, negative = inhibition) at 1uM” value is on record as 10%. Consider `O=C(Nc1cccc2ccccc12)/C(=C/c1cccc([N+](=O)[O-])c1)NC(=O)c1cccs1`, for which the “hERG current change (%, negative = inhibition) at 1uM” value was -37.8%. In the case of `COC(=O)c1sc(C(C)(C)C)cc1CS(=O)(=O)c1ccc(Cl)cc1`, the “hERG current change (%, negative = inhibition) at 1uM” value is 23.7%. For the compound `Cc1ccc(C(=O)N[C@@H](C)CN2C3=NC[C@H](C(C)C)N3C[C@H]2Cc2ccc(O)cc2)cc1Br`, the “hERG current change (%, negative = inhibition) at 1uM” value was -34.3%. As for `COc1ccc(-n2c(SCC(=O)Nc3nccs3)nnc2-c2ccccc2)cc1`, the “hERG current change (%, negative = inhibition) at 1uM” value is reported as 13.9%. For the compound `CCCN1CCC(=O)N([C@H](COc2ccccc2)CC(C)C)CC1`, the “hERG current change (%, negative = inhibition) at 1uM” value amounted to -48.1%. `CCCCS(=O)(=O)N1CCC(C(=O)Oc2ccc(Cl)cc2)CC1`: the “hERG current change (%, negative = inhibition) at 1uM” value is 17.9%.

For the compound `Cc1cccn2c(=O)c3cc(C(N)=S)c(=N)n(CCCOC(C)C)c3nc12`, the “hERG current change (%, negative = inhibition) at 1uM” value was -77.8%. For `Cc1cc(C)c(S(=O)(=O)N2CCOC2CNC(=O)C(=O)NCCCN2CCCC2=O)c(C)c1` (centres unmarked), the “hERG current change (%, negative = inhibition) at 1uM” value was determined as 7.05%. For `N#Cc1nc(COc2ccccc2)oc1N1CCN(Cc2ccccc2)CC1` the value was -3.01%.

Turning to `N#CCCN(CCN1CCCC1)S(=O)(=O)c1ccc(-c2ccc([N+](=O)[O-])cc2)cc1`, the “hERG current change (%, negative = inhibition) at 1uM” value was -76.5%. Next, `O=C(/C=C/c1ccccc1)C1=C(O)C(=O)N(CCO)C1c1ccccc1[N+](=O)[O-]` (centres unmarked): 11.9%; `COc1cccc(CNC(=O)CCC2CCCN(c3cc(C)nc(N4CCCC4)n3)C2)c1` (centres unmarked): -74%; `CCOC(=O)c1c(NC(=O)C2C3C=CC(C3)C2C(=O)O)sc2c1CCC(CC)C2` (centres unmarked): 14%. As for `CCn1c(SCC(=O)N2CCCCCC2)nc2ccccc2c1=O`, the “hERG current change (%, negative = inhibition) at 1uM” value came to 2.02%. Consider `COc1ccc(OCC(O)Cn2c(=N)n(CCN3CCOCC3)c3ccccc32)cc1.Cl` (centres unmarked), for which the “hERG current change (%, negative = inhibition) at 1uM” value is listed as -10.5%. On to `Cc1ccc(NC(=S)c2nc3ccccc3[nH]2)c(C)c1`, for which the “hERG current change (%, negative = inhibition) at 1uM” value was 14.6%.

As for `Cc1cc2nc(C3CCN(CC4COc5ccccc5O4)CC3)[nH]c2cc1C` (centres unmarked), the “hERG current change (%, negative = inhibition) at 1uM” value is -65.6%. On to `O=C(c1ccc2c(c1)OCO2)C1CCCN(Cc2ccc3cccc(F)c3n2)C1` (centres unmarked), for which the “hERG current change (%, negative = inhibition) at 1uM” value is reported as -81.5%. As for `COc1ccc(Cl)cc1S(=O)(=O)Oc1ccc(NC(C)=O)cc1`, the “hERG current change (%, negative = inhibition) at 1uM” value was -58.8%. Turning to `CSCCC(=O)N(C)CC1CCCN(CCc2cccc(C(F)(F)F)c2)C1` (centres unmarked), the “hERG current change (%, negative = inhibition) at 1uM” value is recorded as -55.1%. Consider `O=C(CN1C(=O)/C(=C/c2ccccc2)SC1=S)Nc1cccnc1`, for which the “hERG current change (%, negative = inhibition) at 1uM” value was 9.4%. Next, `O=C(c1cc(-c2ccccc2)nc2ccccc12)N1CCN(c2ccccn2)CC1`: 1.88%; `CN(CC1CCN(CCc2cccc(C(F)(F)F)c2)CC1)C(=O)c1ccc(F)cc1F`: -35.9%.

As for `COc1ccc(Cl)cc1NC(=O)[C@@]1(CC(=O)O)CC(/C=C/c2ccccc2)=NO1`, the “hERG current change (%, negative = inhibition) at 1uM” value came out at 12.8%. For `CCOC(=O)c1nnc(-c2ccccc2)nc1NC` the value was 2.74%; for `COc1ccc(/C=N/NC(=O)c2ccncc2)cc1CN1CCOCC1`, 6.59%; for `O=C(Cn1cc2c(n1)CCCCC2)N1CCCCC1`, 9.12%. Consider `OCCC1CN(Cc2cc3c(cc2Cl)OCO3)CCN1Cc1ccccc1` (centres unmarked), for which the “hERG current change (%, negative = inhibition) at 1uM” value is recorded as -1.48%. Next, `CCOc1ccc(CN2CCCC(C(=O)c3ccccc3OC)C2)cc1` (centres unmarked): -74.1%; `Nc1c([N+](=O)[O-])c(=O)sc2ccccc12`: 2.09%; `CC1C(=O)CC(c2ccc([N+](=O)[O-])cc2)NC1c1ccc([N+](=O)[O-])cc1.Cl` (centres unmarked): -51%. For the compound `CC(C)c1ccc(C(=O)NCCCN2CCOCC2)cc1`, the “hERG current change (%, negative = inhibition) at 1uM” value is 2.78%. As for `COc1cc(Nc2c3ccccc3nc3ccccc23)cc(OC)c1OC`, the “hERG current change (%, negative = inhibition) at 1uM” value was -32.7%.

With `NC(=O)C1(N2CCCCC2)CCN(CC(=O)Nc2ccccc2-c2ccccc2)CC1`, the “hERG current change (%, negative = inhibition) at 1uM” value turned out to be 15.5%.

In the case of `N#Cc1ncc(-c2ccc3c(c2)OCCOCCOCCOCCOCCO3)nc1C#N`, the “hERG current change (%, negative = inhibition) at 1uM” value was -84.8%. As to `CCN(CC)CCNC(C(=O)Nc1cc(C(F)(F)F)ccc1Cl)c1ccccc1` (centres unmarked), the “hERG current change (%, negative = inhibition) at 1uM” value is -85.3%.
